Activity calls are given as the source filed them.
How the values were obtained:
[1] = tested on: Plasmodium falciparum Sir2 (PF13_0152, Sir2A); experiment: Plasmodium falciparum Sir2A binding compounds – biochemical, small-molecule microarray, 635 nm fluorescence, primary screen (AID 1098); settings: fluorescence 635 nm, higher = more signal;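 further: score merges spot fluorescence intensity with its signal-to-noise ratio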
[2] = probe aDKK1 binding to arrayed compounds – biochemical, biotinylated probe, 635/667 nm fluorescence, primary screen (AID 1099); settings: small-molecule microarray, higher = more signal;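 further: score merges 667nm spot fluorescence with signal to noise across triplicate slides; reference of the scale not given here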
[3] = probe aCHRDL2 binding to arrayed compounds – biochemical, biotinylated probe, 635/667 nm fluorescence, primary screen (AID 1100); settings: small-molecule microarray, higher = more signal
[4] = change in splice reporter luminescence, either direction, cell-based, HEK293, spliceosome inhibition project, primary screen (AID 1101); settings: HEK293 splicing luciferase reporter, 24 h, higher = more signal, called active from +8 up or from −8 down;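 further: HEK293 cells carrying a splicing-competent luciferase reporter gene; test concentration not given here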
[5] = molecular target: Fibroblast growth factor 10 (Homo sapiens) (UniProt O15520); experiment: compounds binding fibroblast growth factor 10 – biochemical, small-molecule microarray, 635 nm fluorescence, primary screen (AID 1102); settings: FGF10 binding, fluorescence 635 nm, higher = more signal
Sequence of Fibroblast growth factor 10 (Homo sapiens) (O15520 whole entry, looked up): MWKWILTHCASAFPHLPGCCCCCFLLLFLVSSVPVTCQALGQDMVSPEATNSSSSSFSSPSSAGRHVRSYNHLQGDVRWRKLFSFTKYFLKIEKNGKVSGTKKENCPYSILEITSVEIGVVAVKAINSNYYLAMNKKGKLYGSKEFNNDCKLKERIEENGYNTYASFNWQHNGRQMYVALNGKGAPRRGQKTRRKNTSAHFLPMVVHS

[6] = tested on: glycogen synthase kinase-3 (GSK3A per assay name; protocol says GSK3B); experiment: compounds binding glycogen synthase kinase-3 – biochemical, small-molecule microarray, 635 nm fluorescence, GSK3A, primary screen (AID 1103); settings: fluorescence 635 nm, higher = more signal; further: the record names both GSK3A and GSK3B
[7] = molecular target: Epidermal growth factor receptor (Homo sapiens) (UniProt P00533); experiment: compounds binding epidermal growth factor receptor – biochemical, small-molecule microarray, 635 nm fluorescence, primary screen (AID 1104); settings: EGFR binding, higher = more signal;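 further: score merges 667 nm emission intensity with spot signal to noise over triplicate slides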
Sequence of Epidermal growth factor receptor (Homo sapiens) (P00533 whole entry, looked up): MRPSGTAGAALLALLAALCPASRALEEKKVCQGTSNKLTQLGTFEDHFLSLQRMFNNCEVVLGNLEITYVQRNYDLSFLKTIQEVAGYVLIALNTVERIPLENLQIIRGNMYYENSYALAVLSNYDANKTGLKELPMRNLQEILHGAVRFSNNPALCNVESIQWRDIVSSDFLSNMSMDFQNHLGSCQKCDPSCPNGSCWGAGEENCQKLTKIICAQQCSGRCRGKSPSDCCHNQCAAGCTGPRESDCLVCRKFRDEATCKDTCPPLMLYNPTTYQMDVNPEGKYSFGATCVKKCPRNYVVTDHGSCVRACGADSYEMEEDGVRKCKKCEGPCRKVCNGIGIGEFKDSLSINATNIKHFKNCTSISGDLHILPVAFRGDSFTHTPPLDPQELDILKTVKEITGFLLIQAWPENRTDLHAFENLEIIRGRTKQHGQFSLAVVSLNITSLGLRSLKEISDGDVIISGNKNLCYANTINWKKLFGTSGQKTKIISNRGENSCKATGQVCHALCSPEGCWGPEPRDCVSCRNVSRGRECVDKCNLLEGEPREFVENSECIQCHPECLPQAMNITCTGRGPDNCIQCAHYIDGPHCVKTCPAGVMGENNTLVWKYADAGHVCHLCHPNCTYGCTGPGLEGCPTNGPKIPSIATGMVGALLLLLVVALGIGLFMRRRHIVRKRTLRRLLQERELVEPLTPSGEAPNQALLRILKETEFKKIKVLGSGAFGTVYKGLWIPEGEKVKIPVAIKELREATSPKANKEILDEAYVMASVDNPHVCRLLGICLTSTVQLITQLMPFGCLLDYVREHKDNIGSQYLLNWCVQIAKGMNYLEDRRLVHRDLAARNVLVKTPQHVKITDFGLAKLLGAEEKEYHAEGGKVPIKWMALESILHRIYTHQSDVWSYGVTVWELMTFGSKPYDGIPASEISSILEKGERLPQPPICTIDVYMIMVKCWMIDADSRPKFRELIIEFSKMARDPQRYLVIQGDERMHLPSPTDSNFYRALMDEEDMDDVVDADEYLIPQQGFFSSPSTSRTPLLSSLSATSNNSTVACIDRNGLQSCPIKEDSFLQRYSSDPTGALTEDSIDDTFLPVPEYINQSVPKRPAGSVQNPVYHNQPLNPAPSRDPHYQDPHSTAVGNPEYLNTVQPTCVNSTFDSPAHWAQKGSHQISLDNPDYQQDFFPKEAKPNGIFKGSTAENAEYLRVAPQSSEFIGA

[8] = molecular target: Follistatin-related protein 3 (Homo sapiens) (UniProt O95633); experiment: compounds binding follistatin-related protein 3 – biochemical, small-molecule microarray, 635 nm fluorescence, primary screen (AID 1105); settings: FSTL3 binding, higher = more signal;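 further: score merges emission near 667 nm and signal to noise per printed spot across three slides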
Sequence of Follistatin-related protein 3 (Homo sapiens) (O95633 whole entry, looked up): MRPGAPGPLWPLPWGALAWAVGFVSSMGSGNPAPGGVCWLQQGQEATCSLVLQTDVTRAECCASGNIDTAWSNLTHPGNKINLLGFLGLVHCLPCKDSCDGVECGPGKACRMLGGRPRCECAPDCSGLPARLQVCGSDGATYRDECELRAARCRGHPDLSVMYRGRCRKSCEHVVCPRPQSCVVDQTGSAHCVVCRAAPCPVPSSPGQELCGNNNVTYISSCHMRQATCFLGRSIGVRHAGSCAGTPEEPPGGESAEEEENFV

[9] = molecular target: Dickkopf-related protein 1 (Homo sapiens) (UniProt O94907); experiment: small molecules binding DKK1 protein – biochemical, small-molecule microarray, 635 nm fluorescence scan, primary screen (AID 1106); settings: higher = more signal;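 further: score merges emission near 667 nm with signal to noise over three replicate slides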
Sequence of Dickkopf-related protein 1 (Homo sapiens) (O94907 whole entry, looked up): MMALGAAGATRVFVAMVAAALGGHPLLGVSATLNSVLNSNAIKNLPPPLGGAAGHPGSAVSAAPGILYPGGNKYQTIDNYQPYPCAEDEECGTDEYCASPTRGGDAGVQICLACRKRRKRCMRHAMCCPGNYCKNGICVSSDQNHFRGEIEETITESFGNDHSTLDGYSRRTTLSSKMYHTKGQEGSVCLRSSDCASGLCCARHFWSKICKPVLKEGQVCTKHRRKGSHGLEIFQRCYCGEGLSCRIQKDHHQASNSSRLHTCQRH

[10] = tested on: Inhibin beta A chain (activin A); experiment: small molecules binding activin A – biochemical, small-molecule microarray, 635 nm fluorescence scan, primary screen (AID 1107); settings: INHBA, higher = more signal;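 further: mouse activin A protein probed at 4.33 µg/mL on printed slides; score merges bound-protein fluorescence near 667 nm with spot signal-to-noise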

C=CCNC(=O)[C@@H]1[C@H]2C(=O)O[C@H](c3ccccc3)[C@H](c3ccccc3)N2[C@H](c2ccccc2OCCO)[C@@]12C(=O)Nc1ccc(C#CCC(C(=O)OC)C(=O)OC)cc12
composite z-score [1]: 1.66
composite z-score [2]: -0.319
composite z-score [3]: -0.604
z-score [4]: -3.31 (inactive)
composite z-score [5]: 0.395
composite z-score [6]: 1.03
composite z-score [7]: -0.114
composite z-score [8]: 0.276
composite z-score [9]: 0.0965
composite z-score [10]: 0.482

Cc1ccc(S[C@]2(C(=O)NCC(F)(F)F)CC(=O)N(Cc3cc(C(F)(F)F)cc(C(F)(F)F)c3)[C@@H]2c2ccc(CO)cc2)cc1
composite z-score [1]: 1.13
composite z-score [2]: -0.193
composite z-score [3]: 0.532
z-score [4]: 0.507 (inactive)
composite z-score [5]: -0.463
composite z-score [6]: -0.864
composite z-score [7]: -0.814
composite z-score [8]: -0.861
composite z-score [9]: -0.928
composite z-score [10]: -0.45

C=CC[C@]1(C(=O)N2CCCCC2)N=C(c2ccc(OCCCO)cc2)O[C@H]1c1ccccc1CN=[N+]=[N-]
composite z-score [1]: 1.21
composite z-score [2]: 0.258
composite z-score [3]: 0.622
z-score [4]: -0.234 (inactive)
composite z-score [5]: 1.21
composite z-score [6]: 1.31
composite z-score [7]: 0.128
composite z-score [8]: 0.922
composite z-score [9]: 0.263
composite z-score [10]: 0.851

CC(CO)N1C(=O)[C@@H]2[C@H]3C(=O)OCC=C[C@H]3OC23C=CCN(Cn2nnc4ccccc42)C(=O)[C@@H]13 (stereo not given in full)
composite z-score [1]: 0.996
composite z-score [2]: -0.162
composite z-score [3]: 0.238
z-score [4]: 1.12 (inactive)
composite z-score [5]: -0.78
composite z-score [6]: -0.778
composite z-score [7]: -1.29
composite z-score [8]: -1.13
composite z-score [9]: -0.586
composite z-score [10]: 0.647

C=CCNC(=O)[C@H]1[C@@H]2C(=O)O[C@@H](c3ccccc3)[C@@H](c3ccccc3)N2[C@@H](c2ccccc2OCCO)[C@]12C(=O)N(C(=O)OCCOC)c1ccc(C#CC3(O)CCCCCC3)cc12
composite z-score [1]: 1.32
composite z-score [2]: -0.115
composite z-score [3]: 0.457
z-score [4]: -0.725 (inactive)
composite z-score [5]: 1.13
composite z-score [6]: 0.562
composite z-score [7]: 0.383
composite z-score [8]: 0.502
composite z-score [9]: -0.515
composite z-score [10]: 1.07

Oc1ccc2cc[n+](Cc3cc4c(cc3Br)OCO4)cc2c1
composite z-score [1]: -1.19
composite z-score [2]: 0.144
composite z-score [3]: 0.452
z-score [4]: -0.95 (inactive)
composite z-score [5]: -0.633
composite z-score [6]: -1.16
composite z-score [7]: -0.243
composite z-score [8]: -0.456
composite z-score [9]: -0.14
composite z-score [10]: 0.398

O=C1N(CCS(=O)(=O)c2ccccc2)c2ccccc2[C@H]2OC(c3ccc(OCCCO)cc3)=N[C@@]12Cc1ccccc1
composite z-score [1]: 1.29
composite z-score [2]: 1.1
composite z-score [3]: 1.08
z-score [4]: -1.49 (inactive)
composite z-score [5]: 0.896
composite z-score [6]: 1.05
composite z-score [7]: 1.03
composite z-score [8]: 1.1
composite z-score [9]: 1.04
composite z-score [10]: 1.04

COC(=O)[C@@]1(Cc2ccc(OC)cc2)[C@H]2c3cc(C(=O)N4CCCC4)n(CCc4c[nH]c5ccc(OC)cc45)c3C[C@H]2CN1C(=O)c1ccccc1
composite z-score [1]: 0.789
composite z-score [2]: 1.5
composite z-score [3]: 1.55
z-score [4]: -1.21 (inactive)
composite z-score [5]: 0.591
composite z-score [6]: 1.14
composite z-score [7]: -0.0086
composite z-score [8]: 1.19
composite z-score [9]: -0.299
composite z-score [10]: 0.877

CCCC#C[Si](O[C@H](CC)c1cn([C@H](C)c2ccccc2)nn1)(C(C)C)C(C)C
composite z-score [1]: 0.2
composite z-score [2]: 0.313
composite z-score [3]: -0.212
z-score [4]: -0.383 (inactive)
composite z-score [5]: 0.568
composite z-score [6]: 0.588
composite z-score [7]: 0.564
composite z-score [8]: 0.47
composite z-score [9]: 0.285
composite z-score [10]: -0.348

CC1CC/C=C\[C@H]2OC34C=CCN(Cc5ccccc5)C(=O)[C@H]3N(C(CO)C(C)C)C(=O)[C@@H]4C2C(=O)O1 (stereo not given in full)
composite z-score [1]: 0.659
composite z-score [2]: -0.239
composite z-score [3]: 0.146
z-score [4]: -0.124 (inactive)
composite z-score [5]: -0.871
composite z-score [6]: -0.484
composite z-score [7]: -0.471
composite z-score [8]: -0.902
composite z-score [9]: -0.415
composite z-score [10]: 1.09

CCOC(=O)C[C@H]1[C@H](OC(=O)c2ccc(-c3ccccc3)cc2)[C@@H](NC(=O)CC(C)C)c2cc(OCCCO)ccc2N1C(=O)c1ccc2ccccc2n1
composite z-score [1]: 0.988
composite z-score [2]: -0.239
composite z-score [3]: -0.39
z-score [4]: -0.725 (inactive)
composite z-score [5]: 0.636
composite z-score [6]: 0.0685
composite z-score [7]: 0.239
composite z-score [8]: 0.47
composite z-score [9]: 0.273
composite z-score [10]: 0.0746

O=C(NCCN1CCOCC1)[C@@H]1c2ccccc2C(=O)N(Cc2ccccc2Cl)[C@H]1c1ccc(CO)cc1
composite z-score [1]: -0.855
composite z-score [2]: -0.633
composite z-score [3]: -0.803
z-score [4]: -0.284 (inactive)
composite z-score [5]: -1.16
composite z-score [6]: -0.52
composite z-score [7]: -0.494
composite z-score [8]: 0.0801
composite z-score [9]: -0.569
composite z-score [10]: 0.823

COc1cc(OC)c(C(O)C2C=CC3C(=O)N(Cc4ccccc4)C(=O)C3N2n2cnnc2)cc1Br (stereo not given)
composite z-score [1]: 1.36
composite z-score [2]: 0.287
composite z-score [3]: 0.373
z-score [4]: -1.21 (inactive)
composite z-score [5]: 1.05
composite z-score [6]: 1.26
composite z-score [7]: -0.496
composite z-score [8]: 0.777
composite z-score [9]: -1.05
composite z-score [10]: -0.769

COc1ccc(C#Cc2ccc3c(c2)[C@]2(C(=O)N3)[C@H](c3ccc(OCCO)cc3)N3[C@H](c4ccccc4)[C@H](c4ccccc4)OC(=O)[C@H]3[C@@H]2C(=O)NC[C@H](O)c2ccccc2)cc1
composite z-score [1]: 0.614
composite z-score [2]: 0.0477
composite z-score [3]: -0.0975
z-score [4]: -0.124 (inactive)
composite z-score [5]: 0.882
composite z-score [6]: 0.72
composite z-score [7]: 0.342
composite z-score [8]: 1.08
composite z-score [9]: 0.301
composite z-score [10]: -0.177

CCCC=C(CCC)[C@@H](NS(=O)(=O)c1ccc(C(F)(F)F)cc1)c1ccccc1
composite z-score [1]: 0.156
composite z-score [2]: -0.001
composite z-score [3]: 0.614
z-score [4]: -0.172 (inactive)
composite z-score [5]: 0.0772
composite z-score [6]: 0.571
composite z-score [7]: -0.585
composite z-score [8]: -0.143
composite z-score [9]: -0.61
composite z-score [10]: 0.388

O=C1N(Cc2ccccc2)c2ccccc2C[C@]12N=C(c1ccc(OCCCO)cc1)O[C@@H]2c1ccccc1
composite z-score [1]: 0.25
composite z-score [2]: 0.035
composite z-score [3]: 0.333
z-score [4]: 0.214 (inactive)
composite z-score [5]: 0.796
composite z-score [6]: 0.914
composite z-score [7]: 0.498
composite z-score [8]: 0.935
composite z-score [9]: 0.271
composite z-score [10]: 0.736

COCCOC(=O)N1C(=O)[C@@]2(c3cc(C#CC4(O)CCCCCC4)ccc31)[C@H](c1ccc(O)cc1)N1[C@H](c3ccccc3)[C@H](c3ccccc3)OC(=O)[C@H]1[C@@H]2C(=O)N1CCN(c2ncccn2)CC1
composite z-score [1]: 0.952
composite z-score [2]: 0.0005
composite z-score [3]: 0.426
z-score [4]: 0.325 (inactive)
composite z-score [5]: 0.425
composite z-score [6]: 0.788
composite z-score [7]: 0.149
composite z-score [8]: 0.476
composite z-score [9]: 0.063
composite z-score [10]: -0.275

— PubChem BioAssay
